# Experimental data taken from paper PMC8384837, “Expanding the binding specificity for RNA recognition by a PUF domain”.
# Numbering of substitutions follows the chain as printed.
# Legend:
# Test in all cases: yeast three-hybrid, YBZ-1, SC-Leu-His + 0.5 mM 3-AT, 4 days
# Details in all cases: tags: N-Gal4 AD-HA kept; label: inside an RPR1-promoter hybrid RNA with tandem MS2 sites; ssRNA
# PUM1 PUF domain R1-GRR = PUM1 PUF domain R1-GRR (Homo sapiens, UniProt Q14671 828-1176, S863G;Q867R)
# Procedure, shortened: (§1)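 The interaction score is the log change in variant frequency from input to selection. Scores were computed in log2 with a pseudocount of 1 for absent variants, using Illumina sequencing of PCR-amplified repeat regions. The input came from four days on SC-Leu and the selection from four days on SC-Leu-His + 0.5 mM 3-AT. The cells were strain YBZ-1 (LexA–MS2 coat fusion, HIS3 reporter) co-expressing Pumilio-1 PUF domain libraries and matching RNA elements from a centromeric plasmid.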
# PUM1 PUF domain R6-SWK = target: T1, PUM1 PUF domain R6-SWK (Homo sapiens, UniProt Q14671 828-1176, N1043S;Y1044W;Q1047K)
# T1 sequence: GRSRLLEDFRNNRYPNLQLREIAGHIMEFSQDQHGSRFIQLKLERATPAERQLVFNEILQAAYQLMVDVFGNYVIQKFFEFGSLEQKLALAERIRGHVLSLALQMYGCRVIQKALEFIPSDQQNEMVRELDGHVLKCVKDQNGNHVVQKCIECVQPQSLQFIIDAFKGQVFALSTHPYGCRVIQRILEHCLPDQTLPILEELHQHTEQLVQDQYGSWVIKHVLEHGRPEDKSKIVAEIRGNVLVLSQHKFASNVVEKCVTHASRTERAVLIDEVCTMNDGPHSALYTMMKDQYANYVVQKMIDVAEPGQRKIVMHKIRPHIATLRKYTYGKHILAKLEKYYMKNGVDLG
# Procedure, shortened: as §1
# PUM1 PUF domain R3-SPS = PUM1 PUF domain R3-SPS (Homo sapiens, UniProt Q14671 828-1176, C935S;R936P;Q939S)
# Procedure, shortened: as §1
# PUM1 PUF domain R5-FRD = PUM1 PUF domain R5-FRD (Homo sapiens, UniProt Q14671 828-1176, C1007F;Q1011D)
# Procedure, shortened: as §1
# PUM1 PUF domain R8-RRI = PUM1 PUF domain R8-RRI (Homo sapiens, UniProt Q14671 828-1176, N1122R;Y1123R;Q1126I)
# Procedure, shortened: as §1
# PUM1 PUF domain R3-LFV = PUM1 PUF domain R3-LFV (Homo sapiens, UniProt Q14671 828-1176, C935L;R936F;Q939V)
# Procedure, shortened: as §1
# PUM1 PUF domain R6-RHR = target: T2, PUM1 PUF domain R6-RHR (Homo sapiens, UniProt Q14671 828-1176, N1043R;Y1044H;Q1047R)
# T2 sequence: T1 sequence with S216R, W217H, K220R
# Procedure, shortened: as §1
# PUM1 PUF domain R5-GRC = PUM1 PUF domain R5-GRC (Homo sapiens, UniProt Q14671 828-1176, C1007G;Q1011C)
# Procedure, shortened: as §1
# PUM1 PUF domain R5-IFM = PUM1 PUF domain R5-IFM (Homo sapiens, UniProt Q14671 828-1176, C1007I;R1008F;Q1011M)
# Procedure, shortened: as §1
# PUM1 PUF domain R8-WYR = PUM1 PUF domain R8-WYR (Homo sapiens, UniProt Q14671 828-1176, N1122W;Q1126R)
# Procedure, shortened: as §1
# PUM1 PUF domain R3-GPQ = PUM1 PUF domain R3-GPQ (Homo sapiens, UniProt Q14671 828-1176, C935G;R936P)
# Procedure, shortened: as §1
# PUM1 PUF domain R5-RQM = PUM1 PUF domain R5-RQM (Homo sapiens, UniProt Q14671 828-1176, C1007R;R1008Q;Q1011M)
# Procedure, shortened: as §1
# PUM1 PUF domain R3-EFS = PUM1 PUF domain R3-EFS (Homo sapiens, UniProt Q14671 828-1176, C935E;R936F;Q939S)
# Procedure, shortened: as §1
# PUM1 PUF domain R5-NTR = PUM1 PUF domain R5-NTR (Homo sapiens, UniProt Q14671 828-1176, C1007N;R1008T;Q1011R)
# Procedure, shortened: as §1
# PUM1 PUF domain R1-SPK = PUM1 PUF domain R1-SPK (Homo sapiens, UniProt Q14671 828-1176, R864P;Q867K)
# Procedure, shortened: as §1
# PUM1 PUF domain R3-LRS = PUM1 PUF domain R3-LRS (Homo sapiens, UniProt Q14671 828-1176, C935L;Q939S)
# Procedure, shortened: as §1
# PUM1 PUF domain R2-RTS = PUM1 PUF domain R2-RTS (Homo sapiens, UniProt Q14671 828-1176, N899R;Y900T;Q903S)
# Procedure, shortened: as §1
# PUM1 PUF domain R6-CYE = target: T3, PUM1 PUF domain R6-CYE (Homo sapiens, UniProt Q14671 828-1176, N1043C;Q1047E)
# T3 sequence: T1 sequence with S216C, W217Y, K220E
# Procedure, shortened: as §1
# PUM1 PUF domain R8-HYL = PUM1 PUF domain R8-HYL (Homo sapiens, UniProt Q14671 828-1176, N1122H;Q1126L)
# Procedure, shortened: as §1
# PUM1 PUF domain R1-NIG = PUM1 PUF domain R1-NIG (Homo sapiens, UniProt Q14671 828-1176, S863N;R864I;Q867G)
# Procedure, shortened: as §1
sequence,measurement,setting,value
GGCUAGAACUAGUGGAUCCCCCGGCGCCCGGCGGCUCGAGCCCGGGUAAGUGUAAAUGGUCUGCAUGCCGCCGGGCGCCAUGCCUGCAGGUCGACUCUAGAAAACAUG,binding signal,PUM1 PUF domain R1-GRR,1.78 log2 enrichment (interaction score)
GGCUAGAACUAGUGGAUCCCCCGGCGCCCGGCGGCUCGAGCCCGGGUAAGUGUAAAUAGUCUGCAUGCCGCCGGGCGCCAUGCCUGCAGGUCGACUCUAGAAAACAUG,binding signal,PUM1 PUF domain R6-SWK,6.97 log2 enrichment (interaction score)
same,binding signal,PUM1 PUF domain R3-SPS,3.13 log2 enrichment (interaction score)
same,binding signal,PUM1 PUF domain R5-FRD,1.06 log2 enrichment (interaction score)
same,binding signal,PUM1 PUF domain R8-RRI,1.24 log2 enrichment (interaction score)
same,binding signal,PUM1 PUF domain R3-LFV,3.48 log2 enrichment (interaction score)
same,binding signal,PUM1 PUF domain R6-RHR,3.36 log2 enrichment (interaction score)
same,binding signal,PUM1 PUF domain R5-GRC,4.07 log2 enrichment (interaction score)
same,binding signal,PUM1 PUF domain R5-IFM,2.52 log2 enrichment (interaction score)
same,binding signal,PUM1 PUF domain R8-WYR,4.75 log2 enrichment (interaction score)
same,binding signal,PUM1 PUF domain R3-GPQ,4.19 log2 enrichment (interaction score)
same,binding signal,PUM1 PUF domain R5-RQM,2.06 log2 enrichment (interaction score)
same,binding signal,PUM1 PUF domain R3-EFS,2.99 log2 enrichment (interaction score)
GGCUAGAACUAGUGGAUCCCCCGGCGCCCGGCGGCUCGAGCCCGGGUAAGUGUCAAUAGUCUGCAUGCCGCCGGGCGCCAUGCCUGCAGGUCGACUCUAGAAAACAUG,binding signal,PUM1 PUF domain R5-FRD,2.84 log2 enrichment (interaction score)
same,binding signal,PUM1 PUF domain R5-GRC,0.62 log2 enrichment (interaction score)
same,binding signal,PUM1 PUF domain R5-NTR,5.46 log2 enrichment (interaction score)
same,binding signal,PUM1 PUF domain R5-RQM,4.46 log2 enrichment (interaction score)
GGCUAGAACUAGUGGAUCCCCCGGCGCCCGGCGGCUCGAGCCCGGGUAAGUGUAAAUCGUCUGCAUGCCGCCGGGCGCCAUGCCUGCAGGUCGACUCUAGAAAACAUG,binding signal,PUM1 PUF domain R1-GRR,3.99 log2 enrichment (interaction score)
same,binding signal,PUM1 PUF domain R1-SPK,2.31 log2 enrichment (interaction score)
GGCUAGAACUAGUGGAUCCCCCGGCGCCCGGCGGCUCGAGCCCGGGUAAGUGAAAAUAGUCUGCAUGCCGCCGGGCGCCAUGCCUGCAGGUCGACUCUAGAAAACAUG,binding signal,PUM1 PUF domain R6-SWK,1.25 log2 enrichment (interaction score)
same,binding signal,PUM1 PUF domain R6-RHR,1.86 log2 enrichment (interaction score)
GGCUAGAACUAGUGGAUCCCCCGGCGCCCGGCGGCUCGAGCCCGGGUAAGUGUAAUUAGUCUGCAUGCCGCCGGGCGCCAUGCCUGCAGGUCGACUCUAGAAAACAUG,binding signal,PUM1 PUF domain R3-SPS,1.47 log2 enrichment (interaction score)
same,binding signal,PUM1 PUF domain R3-LFV,4.09 log2 enrichment (interaction score)
same,binding signal,PUM1 PUF domain R3-LRS,1.26 log2 enrichment (interaction score)
same,binding signal,PUM1 PUF domain R3-GPQ,1.42 log2 enrichment (interaction score)
same,binding signal,PUM1 PUF domain R3-EFS,4.44 log2 enrichment (interaction score)
GGCUAGAACUAGUGGAUCCCCCGGCGCCCGGCGGCUCGAGCCCGGGUAAGUGUGAAUAGUCUGCAUGCCGCCGGGCGCCAUGCCUGCAGGUCGACUCUAGAAAACAUG,binding signal,PUM1 PUF domain R5-GRC,1.57 log2 enrichment (interaction score)
GGCUAGAACUAGUGGAUCCCCCGGCGCCCGGCGGCUCGAGCCCGGGUAAGUGUAAAGAGUCUGCAUGCCGCCGGGCGCCAUGCCUGCAGGUCGACUCUAGAAAACAUG,binding signal,PUM1 PUF domain R2-RTS,3.27 log2 enrichment (interaction score)
GGCUAGAACUAGUGGAUCCCCCGGCGCCCGGCGGCUCGAGCCCGGGUAAGUGGAAAUAGUCUGCAUGCCGCCGGGCGCCAUGCCUGCAGGUCGACUCUAGAAAACAUG,binding signal,PUM1 PUF domain R6-CYE,2.53 log2 enrichment (interaction score)
GGCUAGAACUAGUGGAUCCCCCGGCGCCCGGCGGCUCGAGCCCGGGUAAGCGUAAAUAGUCUGCAUGCCGCCGGGCGCCAUGCCUGCAGGUCGACUCUAGAAAACAUG,binding signal,PUM1 PUF domain R8-RRI,2.58 log2 enrichment (interaction score)
same,binding signal,PUM1 PUF domain R8-HYL,2.26 log2 enrichment (interaction score)
same,binding signal,PUM1 PUF domain R8-WYR,4.97 log2 enrichment (interaction score)
GGCUAGAACUAGUGGAUCCCCCGGCGCCCGGCGGCUCGAGCCCGGGUAAGUGUAACUAGUCUGCAUGCCGCCGGGCGCCAUGCCUGCAGGUCGACUCUAGAAAACAUG,binding signal,PUM1 PUF domain R3-LFV,2.66 log2 enrichment (interaction score)
GGCUAGAACUAGUGGAUCCCCCGGCGCCCGGCGGCUCGAGCCCGGGUAAGUGUUAAUAGUCUGCAUGCCGCCGGGCGCCAUGCCUGCAGGUCGACUCUAGAAAACAUG,binding signal,PUM1 PUF domain R5-GRC,4.6 log2 enrichment (interaction score)
GGCUAGAACUAGUGGAUCCCCCGGCGCCCGGCGGCUCGAGCCCGGGUAAGUGUAAGUAGUCUGCAUGCCGCCGGGCGCCAUGCCUGCAGGUCGACUCUAGAAAACAUG,binding signal,PUM1 PUF domain R3-LFV,5.59 log2 enrichment (interaction score)
same,binding signal,PUM1 PUF domain R3-LRS,4.15 log2 enrichment (interaction score)
same,binding signal,PUM1 PUF domain R3-GPQ,3.73 log2 enrichment (interaction score)
same,binding signal,PUM1 PUF domain R3-EFS,3.82 log2 enrichment (interaction score)
GGCUAGAACUAGUGGAUCCCCCGGCGCCCGGCGGCUCGAGCCCGGGUAAGUGUAAAUUGUCUGCAUGCCGCCGGGCGCCAUGCCUGCAGGUCGACUCUAGAAAACAUG,binding signal,PUM1 PUF domain R1-NIG,3.06 log2 enrichment (interaction score)
same,binding signal,PUM1 PUF domain R1-GRR,2.59 log2 enrichment (interaction score)
